Data published in PubChem BioAssay AID720492 (Broad Institute, 2013).
Calls of active or inactive are those of the source.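 Rule for the calls: active = unnormalized dose curve rising to cross level 40 at or below the top tested dose; inconclusive = flat fit at moderately raised activity, or poor fit; inactive = the rest.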

Test: miR-27b level by RT-PCR, dose response, miR-122 / miR-27b project, Huh7 cells, cherry-pick, activator set (AID 720492)

Compound | outcome
COCC(=O)N(C)C[C@H]1Oc2cc(-c3ccc(C#N)cc3)ccc2S(=O)(=O)N([C@@H](C)CO)C[C@H]1C | inactive
C[C@@H]1CN([C@@H](C)CO)S(=O)(=O)c2ccc(C#Cc3ccncc3)cc2O[C@H]1CN(C)C(=O)C1CCOCC1 | inactive
COCC(=O)N(C)C[C@H]1Oc2cc(-c3ccccc3F)ccc2S(=O)(=O)N([C@H](C)CO)C[C@H]1C | inactive
CNC[C@@H]1Oc2cc(C#CC3CCCCC3)ccc2S(=O)(=O)N([C@@H](C)CO)C[C@@H]1C | inactive
CN1C(=O)c2cc(NC(=O)c3cccc(F)c3)ccc2OC[C@H]2O[C@@H](CC(=O)O)CC[C@@H]21 | inactive
C[C@H]1CN([C@@H](C)CO)S(=O)(=O)c2ccc(C#Cc3ccncc3)cc2O[C@H]1CN(C)C(=O)C1CCOCC1 | inactive
C[C@H](CO)N1C[C@H](C)[C@@H](CN(C)C(=O)C2CCOCC2)Oc2cc(C#Cc3ccncc3)ccc2S1(=O)=O | inactive
CN1C(=O)c2cc(NC(=O)c3cccc(F)c3)ccc2OC[C@@H]2O[C@H](CC(=O)O)CC[C@H]21 | inactive
CN1C(=O)c2cc(NC(=O)c3cccc(F)c3)ccc2OC[C@H]2O[C@@H](CC(=O)O)CC[C@H]21 | inactive
COCC(=O)N(C)C[C@H]1Oc2cc(-c3ccc(C#N)cc3)ccc2S(=O)(=O)N([C@H](C)CO)C[C@H]1C | inactive
C[C@@H]1CN([C@H](C)CO)S(=O)(=O)c2ccc(/C=C/c3ccccc3)cc2O[C@@H]1CN(C)C(=O)c1cccnc1 | inactive
COc1ccc(S(=O)(=O)N(C)C[C@@H]2Oc3ncc(/C=C/c4ccccc4)cc3C(=O)N([C@@H](C)CO)C[C@@H]2C)cc1 | inactive
CN1C(=O)c2cc(NC(=O)c3cccc(F)c3)ccc2OC[C@H]2O[C@H](CC(=O)O)CC[C@@H]21 | inactive
CN1C(=O)c2cc(NC(=O)c3cccc(F)c3)ccc2OC[C@H]2O[C@H](CC(=O)O)CC[C@H]21 | inactive
C[C@H]1CN([C@@H](C)CO)S(=O)(=O)c2ccc(C#Cc3ccncc3)cc2O[C@@H]1CN(C)C(=O)C1CCOCC1 | inactive
C[C@H]1CN([C@@H](C)CO)C(=O)c2cc(-c3ccc(C#N)cc3)cnc2O[C@H]1CN(C)C(=O)c1ccccc1 | inactive
COCC(=O)N(C)C[C@H]1Oc2cc(C#Cc3cccnc3)ccc2S(=O)(=O)N([C@@H](C)CO)C[C@H]1C | inactive
COc1cccc(-c2ccc3c(c2)O[C@H](CN(C)C(=O)C2CCOCC2)[C@H](C)CN([C@@H](C)CO)S3(=O)=O)c1 | inactive
CCCC#Cc1ccc2c(c1)O[C@H](CN(C)C(=O)c1ccncc1)[C@H](C)CN([C@@H](C)CO)S2(=O)=O | inactive
CN1C(=O)c2cc(NC(=O)c3cccc(F)c3)ccc2OC[C@@H]2O[C@H](CC(=O)O)CC[C@@H]21 | inactive
COCC(=O)N(C)C[C@H]1Oc2cc(C#Cc3cccnc3)ccc2S(=O)(=O)N([C@H](C)CO)C[C@H]1C | inactive
